The values below come from PubChem BioAssay (NCI).

Compounds without any hit were thinned out: in the full panel of roughly 83,000, 20% have a hit.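 Treatment: one concentration, 48 hours, 96-well format. Scoring: percent growth, with anything below 10 considered active.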 Values without a mark were called inactive. Calls of active or inactive are those of the source.

Among the test systems are T-47D breast; BT-549 breast; MDA-MB-435 melanoma; SW-620 colon; MCF7 breast; HCT-116 colon; HCC-2998 colon; KM12 colon.
Common to all, as to test: NCI-60 one-dose screen, 48 h (100 = growth as untreated, 0 = no growth, -100 = all killed)
Common to all, as to conditions: 10 µM

As to `O=C(N/N=C/c1c(Cl)cccc1Cl)c1ccccc1Nc1cccc(C(F)(F)F)c1`, the growth in the test on T-47D breast is 94.4%; with BT-549 breast, 81.3%; in the test with MDA-MB-435 melanoma, 110%; in the test with SW-620 colon, 96.2%; in the test on MCF7 breast, 94.7%; with HCT-116 colon, 93.1%. In addition, the growth in the test on HCC-2998 colon is 117%.

`Nc1ccc(CC[C@H]2CCC/C=C/[C@@H]3C[C@H](O)C[C@H]3[C@H](O)/C=C/C(=O)O2)cc1`: the growth in the test with T-47D breast is 10.2%; in the test with BT-549 breast, 11.6%; in the test on MDA-MB-435 melanoma, 11.4%; in the test with SW-620 colon, -27.4% (active); in the test on MCF7 breast, -44.7% (active); with HCT-116 colon, -73.7% (active). The growth in the test with HCC-2998 colon is -15.3% (active).

Take `CN1CCN(C2=Nc3ccccc3Oc3ccc(Cl)cc32)CC1`: the growth with T-47D breast is 81.3%; in the test on BT-549 breast, 111%; in the test with MDA-MB-435 melanoma it was 96.9%; in the test on SW-620 colon it was 96.2%; in the test with MCF7 breast, 97.4%; with HCT-116 colon it was 92.4%. Moreover, the growth in the test on HCC-2998 colon is 116%; in the test with KM12 colon, 102%.

In the case of `O=C(N/N=C/c1cc([N+](=O)[O-])ccc1O)c1cccc2ccccc12`, the growth is 28.3% in the test on T-47D breast; 45.2% in the test on BT-549 breast; 57.1% in the test on MDA-MB-435 melanoma; 47.7% in the test on SW-620 colon; 16.5% in the test on MCF7 breast; 18.4% in the test on HCT-116 colon. The figures for the growth in the test on HCC-2998 colon and in the test with KM12 colon were 52.4% and 56.1%, respectively.

As for `CCOC(=O)c1cc(C(=O)c2cc(OC)c(OC)c(OC)c2)n2c1ccc1c3cccnc3ccc12`, the growth with T-47D breast is 50.7%; in the test with BT-549 breast, 68.9%; in the test on MDA-MB-435 melanoma, 8.8% (active); in the test with SW-620 colon it was 23.6%; with MCF7 breast, 28.8%; with HCT-116 colon it was 21.6%. The growth with HCC-2998 colon was 81.9%; with KM12 colon, 41.5%.

In the case of `c1ccc(/C(=N\Nc2ccc3ccccc3n2)c2ccccn2)cc1`, the growth in the test with T-47D breast is 16.5%; in the test with BT-549 breast, 12.3%; in the test with MDA-MB-435 melanoma, 23.4%; in the test with SW-620 colon it was 22.6%; in the test with MCF7 breast, 12.2%; in the test with HCT-116 colon, 9.03% (active). The growth in the test with HCC-2998 colon is 45.5%.

Consider `C=CCNCCN1C(=O)c2ccc3c4c(ccc(c24)C1=O)C(=O)N(CCNCC=C)C3=O`, for which the growth was -51.5% (active) in the test on T-47D breast; 21.8% with BT-549 breast; -85.2% (active) with MDA-MB-435 melanoma; -50.3% (active) in the test with SW-620 colon; -60.1% (active) in the test with MCF7 breast; -23% (active) in the test on HCT-116 colon. Further, the growth with HCC-2998 colon was -81.2% (active); in the test with KM12 colon, -53.7% (active).

Consider `N#Cc1c(N)nc(-c2cc(F)cc(C(F)(F)F)c2)nc1-c1ccccc1F`, for which the growth in the test with T-47D breast was 49%; in the test with BT-549 breast it was 58.9%; in the test on MDA-MB-435 melanoma, 85.7%; in the test with SW-620 colon it was 63.4%; with MCF7 breast, 73.6%; in the test with HCT-116 colon, 26.2%. Also, the growth was 75.6% with HCC-2998 colon and 79.7% with KM12 colon.

For `CCOC(=O)c1cc(C(=O)c2ccc(Cl)cc2)n2ccc(-c3cc[n+](CC(=O)c4ccc(OC)cc4)cc3)cc12`, the growth was 83.4% in the test with T-47D breast; 82.1% with BT-549 breast; 75.5% with MDA-MB-435 melanoma; -29.5% (active) in the test with SW-620 colon; 1.28% (active) in the test with MCF7 breast; 5.5% (active) in the test with HCT-116 colon. Further, the growth was 100% in the test on HCC-2998 colon and 64.4% in the test on KM12 colon.

Regarding `CN(C)CCCN1c2ccccc2CCc2ccc(Cl)cc21`, the growth is 41.3% with T-47D breast; 77.8% in the test with BT-549 breast; 28.5% in the test with MDA-MB-435 melanoma; 89% in the test on SW-620 colon; 50.8% in the test on MCF7 breast; 43% in the test on HCT-116 colon. The growth with HCC-2998 colon is -13.4% (active); with KM12 colon it was 79.3%.

Regarding `CC(C)(C)OC(=O)CC(S(=O)(=O)c1ccccc1)S(=O)(=O)c1ccccc1`, the growth was 67.1% with T-47D breast; 108% with BT-549 breast; 100% with MDA-MB-435 melanoma; -63.9% (active) in the test on SW-620 colon; 97% in the test with MCF7 breast; 82.5% in the test with HCT-116 colon. Moreover, the growth in the test with HCC-2998 colon is 106%; in the test on KM12 colon, 99.6%.

Take `Cc1c(O)c(=O)ccn1C1CCC(CC2CCC(n3ccc(=O)c(O)c3C)CC2)CC1` (stereo unspecified): the growth in the test on T-47D breast is 32.3%; in the test with BT-549 breast, 31.5%; in the test with MDA-MB-435 melanoma, 33.3%; in the test on SW-620 colon it was 43.1%; in the test with MCF7 breast it was 15.9%; in the test with HCT-116 colon, 28.4%. Besides, the growth in the test on HCC-2998 colon is 55.6%; in the test on KM12 colon, 46.5%.

In the case of `COc1ccc(/C(=N\N)C(=O)c2ccccc2)cc1` (tested in a mixture with another compound), the growth in the test with T-47D breast is 83.7%; in the test with BT-549 breast, 108%; with MDA-MB-435 melanoma it was 92.7%; in the test on SW-620 colon, 107%; with MCF7 breast, 92.4%; with HCT-116 colon, 103%. For the same molecule, the growth with HCC-2998 colon is 98.1%; with KM12 colon, 102%.

For the molecule `CCCCCOC(=O)Nc1nc(=O)n(C2O[C@H](C)[C@@H](O)[C@H]2O)cc1F` (stereo partly specified), the growth in the test with T-47D breast was 102%; in the test with BT-549 breast, 102%; in the test with MDA-MB-435 melanoma, 98.4%; in the test on SW-620 colon, 99.1%; in the test on MCF7 breast, 99.8%; in the test with HCT-116 colon, 101%. In addition, the figures for the growth in the test on HCC-2998 colon and with KM12 colon were 101% and 103%, respectively.

With `COc1ccccc1/C=N\N/C(N)=N\N=C\c1ccccc1OC`, the growth in the test on T-47D breast is 60.9%; with BT-549 breast, -4.14% (active); with MDA-MB-435 melanoma, -39.2% (active); in the test on SW-620 colon, 13.1%; in the test on MCF7 breast it was 11.3%; in the test with HCT-116 colon it was 5.25% (active). Moreover, the growth with HCC-2998 colon was 5.64% (active).
